The nature of experiment [1]: viability loss in pontine glioma line – cell-based, SU-DIPG-XXV, MIPE5.0, CellTiter-Glo, qHTS, dose response (AID 1347065; cut-off not given, nearly all actives have AC50 up to about 26 µM;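 further: cells exposed to compound for 48 hours before ATP readout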). The note with it: CellTiter-Glo ATP luminescence. (In ATP-based viability assays light output follows the ATP content of the culture.)
Experiment [2] can be described thus: growth inhibition of DIPG cells – cell-based, MIPE4.0 library, CellTiter-Glo luminescence, qHTS (AID 1347066; cut-off not given, nearly all actives have AC50 up to about 30 µM;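 further: cells exposed to compound for 48 hours before readout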). The note with it: SU-DIPG-VI viability, CellTiter-Glo ATP luminescence.
The nature of experiment [3]: JHH-DIPG-1 glioma cell viability, MIPE5.0 library, CellTiter-Glo luminescence, qHTS (AID 1347067; cut-off not given, nearly all actives have AC50 up to about 26 µM;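 further: cells exposed to compound for 48 hours before readout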). The note with it: JHH-DIPG-1 glioma viability, CellTiter-Glo ATP luminescence.
Experiment [4] can be described thus: growth inhibition of DIPG cells – cell-based, MIPE5.0 library, qHTS (AID 1347068; cut-off not given, nearly all actives have IC50 up to about 30 µM;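 on IC50: cells exposed to compound for 48 hours before viability readout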). The note with it: SU-DIPG-XXV viability. On the technique in general: Quantitative high-throughput screening tests each substance at several concentrations.
Experiment [5] is described as follows: viability loss with induced miR-34 in A549 – imaging, A549 dox-inducible miR-34, nuclei and caspase counts, primary screen (AID 1347080;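 active means compounds whose cell count with miR-34 switched on is under 0.7 times the count with it off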). The following applies: A549 miR-34 inducible, Hoechst nuclei count, 48 h.
Experiment [6] is described as follows: compounds altering HSF1 focus formation in cells – imaging, Selleck Cancer Library (AID 1347162; in the data active means plate-normalised HSF1 focus index below about 0.46). The note with it: human cells, HSF1 nuclear foci imaging, at 10 µM; SSMD: measured here: HSF1 foci SSMD mean; cell count: measured here: cell number; plate-normalised HSF1 focus index: stronger effect = lower value.
Experiment [7] is described as follows: MELAS cybrid and Rieske KO viability enhancers – cell-based, MELAS cybrids, Rieske KO mouse fibroblasts, CellTiter-Glo, primary screen (AID 1508586;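 active means mean z-score across replicates of 1.96 or higher in either the MELAS or the Rieske mutant cell line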;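 further: z relative to plate mean and SD of compound and empty wells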). The following applies: low glucose.
Experiment [8] can be described thus: drug combination growth inhibition, ovarian cancer – cell-based, oncology-focused library, rucaparib conditional, profiling panel (AID 1508598). The note with it: patient-derived ovarian cancer cells, CellTiter-Glo viability, 144 h, stronger effect = lower value.
Where [9] appears, read: stronger effect = lower value, cell number ratio, induced over uninduced.
[10] abbreviates: measured here: relative caspase fold change +Dox/-Dox.
The mark [11] stands for this setting: measured here: total cells with miR-34 induction, stronger effect = lower value.
[12] abbreviates: measured here: total cells without miR-34 induction.

Several values for one entry are separate records, joined by “and”; a condition that tells them apart may be missing. Identical values can stand only once. Results filed as inconclusive are left out. Activity calls are given as the source filed them.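 How the source made its calls, unless noted: active means normalized viability below 100% at a tested concentration; inactive means the rest.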

One may read the AC50 as the midpoint of the concentration-response curve, whichever way the signal moves. As a reminder, the IC50 is the concentration at which inhibition is half-maximal. Usually viability stands for a read-out of living cells in per cent, often relative to untreated cells.

In the case of `CN(C)c1ccc2nc3ccc(=[N+](C)C)cc-3sc2c1`, the concentration at half-maximal activity (AC50) in experiment [1] is 5.9 µM (active); in experiment [2], 2.35 µM (active); in experiment [3] it was 10.5 µM (active). Further, in experiment [4], the 50% inhibitory concentration (IC50) is 9.34 µM (active). The values for the fold change in experiment [5] (setting [9]) and in experiment [5] (setting [10]) were 0.946 (inactive) and 1.47, respectively. Besides, the cell count in experiment [5] (setting [11]) stood at 3100; in experiment [5] (setting [12]), 3280.

Regarding `Cc1nc(-c2ccc(OCC(C)C)c(C#N)c2)sc1C(=O)O`, the result in experiment [1], in experiment [2], in experiment [3] and in experiment [4] was inactive. Also, the fold change in experiment [5] (setting [9]) is 0.998 (inactive) and 0.915 (inactive); in experiment [5] (setting [10]) it was 0.915 and 0.811. Besides, the cell count in experiment [5] (setting [11]) was 8870 and 7400; in experiment [5] (setting [12]), 8880 and 8080; in experiment [6], 6840. In experiment [6], this molecule displayed an SSMD of 1.2. Further, in experiment [6], the plate-normalised HSF1 focus index is 1.06 (inactive). Moreover, the z-score in experiment [7] (MELAS cybrid survival, CellTiter-Glo 48 h, stronger effect = higher value) was 0.976 (inactive); in experiment [7] (Rieske KO mouse fibroblast survival, CellTiter-Glo 72 h) it was 0.13. In addition, the viability in experiment [8] (at 0.000305 µM, OCI-C5x cells, with rucaparib 10 µM, 100% = cells with rucaparib alone) is 118% (inactive); in experiment [8] (at 0.000305 µM, OCI-C5x cells, without rucaparib), 111% (inactive); in experiment [8] (at 0.000305 µM, OCI-P5x cells, with rucaparib 20 µM, 100% = cells with rucaparib alone), 91.2% (active); in experiment [8] (at 0.000305 µM, OCI-P5x cells, without rucaparib), 99.9% (active); in experiment [8] (at 0.00122 µM, OCI-C5x cells, with rucaparib 10 µM, 100% = cells with rucaparib alone), 115% (inactive); in experiment [8] (at 0.00122 µM, OCI-C5x cells, without rucaparib) it was 122% (inactive). In addition, the viability was 102% (inactive) in experiment [8] (at 0.00122 µM, OCI-P5x cells, with rucaparib 20 µM, 100% = cells with rucaparib alone); 99.6% (active) in experiment [8] (at 0.00122 µM, OCI-P5x cells, without rucaparib); 112% (inactive) in experiment [8] (at 0.00488 µM, OCI-C5x cells, with rucaparib 10 µM, 100% = cells with rucaparib alone); 109% (inactive) in experiment [8] (at 0.00488 µM, OCI-C5x cells, without rucaparib); 109% (inactive) in experiment [8] (at 0.00488 µM, OCI-P5x cells, with rucaparib 20 µM, 100% = cells with rucaparib alone); 100% (inactive) in experiment [8] (at 0.00488 µM, OCI-P5x cells, without rucaparib). Moreover, the viability was 111% (inactive) in experiment [8] (at 0.0195 µM, OCI-C5x cells, with rucaparib 10 µM, 100% = cells with rucaparib alone); 110% (inactive) in experiment [8] (at 0.0195 µM, OCI-C5x cells, without rucaparib); 105% (inactive) in experiment [8] (at 0.0195 µM, OCI-P5x cells, with rucaparib 20 µM, 100% = cells with rucaparib alone); 104% (inactive) in experiment [8] (at 0.0195 µM, OCI-P5x cells, without rucaparib); 109% (inactive) in experiment [8] (at 0.0781 µM, OCI-C5x cells, with rucaparib 10 µM, 100% = cells with rucaparib alone); 112% (inactive) in experiment [8] (at 0.0781 µM, OCI-C5x cells, without rucaparib). The viability in experiment [8] (at 0.0781 µM, OCI-P5x cells, with rucaparib 20 µM, 100% = cells with rucaparib alone) was 104% (inactive); in experiment [8] (at 0.0781 µM, OCI-P5x cells, without rucaparib), 108% (inactive); in experiment [8] (at 0.313 µM, OCI-C5x cells, with rucaparib 10 µM, 100% = cells with rucaparib alone) it was 110% (inactive); in experiment [8] (at 0.313 µM, OCI-C5x cells, without rucaparib), 109% (inactive); in experiment [8] (at 0.313 µM, OCI-P5x cells, with rucaparib 20 µM, 100% = cells with rucaparib alone), 97.1% (active); in experiment [8] (at 0.313 µM, OCI-P5x cells, without rucaparib) it was 109% (inactive). Moreover, the viability in experiment [8] (at 1.25 µM, OCI-C5x cells, with rucaparib 10 µM, 100% = cells with rucaparib alone) was 108% (inactive); in experiment [8] (at 1.25 µM, OCI-C5x cells, without rucaparib), 118% (inactive); in experiment [8] (at 1.25 µM, OCI-P5x cells, with rucaparib 20 µM, 100% = cells with rucaparib alone) it was 102% (inactive); in experiment [8] (at 1.25 µM, OCI-P5x cells, without rucaparib), 109% (inactive); in experiment [8] (at 5 µM, OCI-C5x cells, with rucaparib 10 µM, 100% = cells with rucaparib alone), 118% (inactive); in experiment [8] (at 5 µM, OCI-C5x cells, without rucaparib), 134% (inactive). Besides, the viability was 103% (inactive) in experiment [8] (at 5 µM, OCI-P5x cells, with rucaparib 20 µM, 100% = cells with rucaparib alone) and 108% (inactive) in experiment [8] (at 5 µM, OCI-P5x cells, without rucaparib).

In the case of `S=P(N1CC1)(N1CC1)N1CC1`, the outcome in experiment [1], in experiment [2], in experiment [3] and in experiment [4] was inactive. Further, the fold change in experiment [5] (setting [9]) is 0.906 (inactive); in experiment [5] (setting [10]), 2.37. The cell count in experiment [5] (setting [11]) worked out at 2790; in experiment [5] (setting [12]), 3080.

Source of the values: PubChem BioAssay.
